Data as given in PubChem BioAssay (NCATS).
“And” between values parts separate entries of the source, which are not always exact repeats. Equal entries are not always repeated. Records with an inconclusive call do not appear. The source made the active and inactive calls. Unless noted, calls come from the whole dose curve.

What was measured:
[1] = target: Bile acid receptor (Homo sapiens) (UniProt Q96RI1); test: qHTS assay for small molecule antagonists of farnesoid X receptor signaling (AID 588526); note: potency is the fitted concentration of half-maximal effect
Outline: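 Beta-lactamase reporter antagonist mode: HEK293T FXR-UAS-bla cells, titrated compound, CDCA stimulation, 16 h 37 C, CCF4 dye 2 h RT. Data normalized to CDCA 50 uM and DMSO; Hill-fit IC50.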

[2] = target: Thyroid hormone receptor beta (Homo sapiens) (UniProt P10828); test: qHTS assay for small molecule antagonists of thyroid hormone receptor beta signaling (AID 588547; active = well fitted inhibition curve with a large enough effect in the signal ratio, with a control signal flat, not every such curve was filed as active; the % refers to the signal ratio;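 note: cells stimulated with 0.4 nM T3 agonist during compound exposure; series mostly up to about 77 µM; % is set by controls: 0 for no effect and ±100 for the full control effect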); details: TR-UAS-bla HEK293, beta-lactamase ratio, antagonist mode, 18 h
Outline: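 Inhibition of T3-driven (0.4nM final) beta-lactamase reporter activity was measured over 0.59 nM to 92 uM compound after 18 h at 37 C. The cells were GripTite HEK293 TR-UAS-bla in charcoal/dextran-stripped serum, with CCF4 ratio read-out and IC50 from Hill fits.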

[3] = qHTS assay for small molecule activators of the nuclear factor-kappa B (NF-kB) signaling pathway (AID 651749; active = well fitted activation curve with a large enough effect in the signal ratio; the % refers to the signal ratio; note: series mostly up to about 77 µM; % of control where 0% means no effect); details: NF-kB-bla ME-180 cells, beta-lactamase FRET ratio, 16 h; activation: hits give high values
Outline: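 Activation measured after 16 hr compound treatment at 37C, 5% CO2, of 2,000 ME-180 cells/well stably expressing an NF-kB response element–driven beta-lactamase reporter, via FRET-disruption fluorescence.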

[4] = target: Peroxisome proliferator-activated receptor delta (Homo sapiens) (UniProt Q03181); test: qHTS assay for small molecule antagonists of peroxisome proliferator-activated receptor delta signaling (AID 588535; active = well fitted inhibition curve with a large enough effect in the signal ratio, with a control signal flat, not every such curve was filed as active; the % refers to the signal ratio)
Outline: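 Titrations were run on PPAR-delta-UAS-bla HEK293T cells in charcoal/dextran-stripped serum, incubated 18 h at 37 C. CCF4 fluorescence (460/530 nm) after 2 h RT; Hill equation yields IC50 and maximal response.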

[5] = qHTS assay for small molecule agonists of the antioxidant response element (ARE) signaling pathway (AID 651741; active = well fitted activation curve with a large enough effect in the signal ratio; the % refers to the signal ratio; note: potency is the fitted concentration of half-maximal effect; for activation: % of control where 0% means no effect)
Outline: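 Beta-lactamase reporter under ARE control in HepG2 cells, 2,000 per well, was induced by 16 h compound treatment at 37 C. Read-out was fluorescence from LiveBLAzer B/G FRET substrate after 2 h at room temperature.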

[6] = target: Androgen receptor (Homo sapiens) (UniProt P10275); test: qHTS assay for small molecule antagonists of androgen receptor signaling (AID 588516; active = well fitted curve in the direction sought with a large enough effect in the signal ratio, with a control signal flat, not every such curve was filed as active; the % refers to the signal ratio; note: % is set by controls: 0 for no effect and ±100 for the full control effect)
Outline: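 Compounds tested in titration against 10 nM R1881 in AR-responsive bla reporter HEK 293 cells; CCF4 fluorescence (460/530 nm) after 16 h exposure gave IC50 and efficacy.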

[7] = target: Glucocorticoid receptor (Homo sapiens) (UniProt P04150); test: qHTS assay for small molecule antagonists of glucocorticoid receptor signaling (AID 588533; active = well fitted inhibition curve with a large enough effect in the signal ratio, with a control signal flat, not every such curve was filed as active; the % refers to the signal ratio;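 note: cells stimulated with 2 nM dexamethasone as agonist; % is set by controls: 0 for no effect and ±100 for the full control effect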)
Outline: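 Antagonist-mode qHTS: compound titrations added to GRE-bla HeLa cells, then dexamethasone 2 nM final; 18 h, 37 C. CCF4 FRET fluorescence normalized to dexamethasone and DMSO; IC50 from Hill fit.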

[8] = target: Androgen receptor (Homo sapiens) (UniProt P10275); test: qHTS assay for small molecule agonists of androgen receptor signaling (AID 588515; active = well fitted curve in the direction sought with a large enough effect in the signal ratio, with a control signal flat; the % refers to the signal ratio; note: % is set by controls: 0 for no effect and ±100 for the full control effect); details: AR-UAS-bla HEK293, beta-lactamase ratio, agonist 16 h; activation: hits give high values
Outline: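 Stimulation of an AR-responsive β-lactamase reporter in GripTite HEK293 cells was measured after 16 h compound exposure at 37 °C, via CCF4 fluorescence after 2 h RT. EC50 from Hill fits, normalized to R1881 at 30 nM.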

Thyroid hormone receptor beta (Homo sapiens), sequence (P10828 whole entry, looked up): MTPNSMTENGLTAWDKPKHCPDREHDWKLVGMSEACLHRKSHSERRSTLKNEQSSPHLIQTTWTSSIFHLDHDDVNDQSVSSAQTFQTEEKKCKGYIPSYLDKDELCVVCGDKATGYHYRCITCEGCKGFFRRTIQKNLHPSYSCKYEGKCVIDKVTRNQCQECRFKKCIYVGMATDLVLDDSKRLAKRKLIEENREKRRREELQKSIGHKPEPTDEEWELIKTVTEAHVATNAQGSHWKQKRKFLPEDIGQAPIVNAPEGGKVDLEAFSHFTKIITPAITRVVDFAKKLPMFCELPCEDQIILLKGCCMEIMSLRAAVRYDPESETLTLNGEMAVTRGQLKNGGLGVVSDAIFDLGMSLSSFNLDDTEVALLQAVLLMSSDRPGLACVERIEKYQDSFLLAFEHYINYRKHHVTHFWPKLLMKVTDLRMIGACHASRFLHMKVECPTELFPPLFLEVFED
Androgen receptor (Homo sapiens), sequence (P10275 whole entry, looked up): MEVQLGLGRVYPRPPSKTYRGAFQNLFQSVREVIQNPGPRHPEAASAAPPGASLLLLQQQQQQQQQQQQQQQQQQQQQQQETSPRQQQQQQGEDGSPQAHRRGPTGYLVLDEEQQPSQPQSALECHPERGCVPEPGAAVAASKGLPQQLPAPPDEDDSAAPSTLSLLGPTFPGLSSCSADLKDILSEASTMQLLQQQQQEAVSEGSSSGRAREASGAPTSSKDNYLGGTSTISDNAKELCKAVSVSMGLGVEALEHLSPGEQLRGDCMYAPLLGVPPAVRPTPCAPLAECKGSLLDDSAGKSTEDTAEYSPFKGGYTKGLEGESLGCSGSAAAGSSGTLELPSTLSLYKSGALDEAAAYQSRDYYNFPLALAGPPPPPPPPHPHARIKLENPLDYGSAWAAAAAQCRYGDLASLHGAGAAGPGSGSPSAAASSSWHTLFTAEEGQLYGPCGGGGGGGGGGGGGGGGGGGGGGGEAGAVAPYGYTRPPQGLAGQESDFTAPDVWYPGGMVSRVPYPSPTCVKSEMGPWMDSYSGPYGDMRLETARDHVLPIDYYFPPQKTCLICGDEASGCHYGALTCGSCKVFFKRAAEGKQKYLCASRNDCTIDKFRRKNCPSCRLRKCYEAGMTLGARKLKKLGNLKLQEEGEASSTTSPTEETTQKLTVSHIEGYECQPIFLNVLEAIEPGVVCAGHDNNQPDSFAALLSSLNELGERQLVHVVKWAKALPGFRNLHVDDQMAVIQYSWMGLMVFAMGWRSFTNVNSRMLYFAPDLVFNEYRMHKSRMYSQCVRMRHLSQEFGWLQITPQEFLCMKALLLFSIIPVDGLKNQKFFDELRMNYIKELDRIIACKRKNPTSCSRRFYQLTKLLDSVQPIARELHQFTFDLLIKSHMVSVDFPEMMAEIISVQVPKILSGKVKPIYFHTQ
Peroxisome proliferator-activated receptor delta (Homo sapiens), sequence (Q03181 whole entry, looked up): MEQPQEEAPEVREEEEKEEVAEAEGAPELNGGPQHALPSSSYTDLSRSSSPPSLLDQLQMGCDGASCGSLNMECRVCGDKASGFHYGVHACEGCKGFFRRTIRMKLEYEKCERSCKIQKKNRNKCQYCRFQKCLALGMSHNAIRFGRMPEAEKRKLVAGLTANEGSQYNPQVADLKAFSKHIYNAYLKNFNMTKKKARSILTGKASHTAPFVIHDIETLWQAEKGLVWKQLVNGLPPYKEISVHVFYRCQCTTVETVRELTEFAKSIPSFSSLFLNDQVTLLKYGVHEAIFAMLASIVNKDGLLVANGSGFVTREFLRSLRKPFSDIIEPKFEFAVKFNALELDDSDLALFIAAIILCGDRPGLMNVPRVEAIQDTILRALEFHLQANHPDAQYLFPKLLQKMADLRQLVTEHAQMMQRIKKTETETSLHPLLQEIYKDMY
Bile acid receptor (Homo sapiens), sequence (Q96RI1 whole entry, looked up): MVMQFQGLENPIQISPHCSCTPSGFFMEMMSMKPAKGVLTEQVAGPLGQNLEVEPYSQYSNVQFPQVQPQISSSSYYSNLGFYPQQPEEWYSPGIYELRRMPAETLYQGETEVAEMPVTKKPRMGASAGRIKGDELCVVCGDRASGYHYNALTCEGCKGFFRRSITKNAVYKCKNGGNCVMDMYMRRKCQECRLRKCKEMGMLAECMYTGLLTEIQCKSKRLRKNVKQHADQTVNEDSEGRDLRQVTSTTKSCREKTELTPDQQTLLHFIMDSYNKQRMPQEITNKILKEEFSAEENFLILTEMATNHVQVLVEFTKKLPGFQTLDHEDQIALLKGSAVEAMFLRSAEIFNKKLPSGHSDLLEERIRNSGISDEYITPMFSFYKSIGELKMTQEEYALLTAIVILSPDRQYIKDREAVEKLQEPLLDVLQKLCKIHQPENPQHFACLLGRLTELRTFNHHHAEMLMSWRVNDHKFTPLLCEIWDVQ
Glucocorticoid receptor (Homo sapiens), sequence (P04150 whole entry, looked up): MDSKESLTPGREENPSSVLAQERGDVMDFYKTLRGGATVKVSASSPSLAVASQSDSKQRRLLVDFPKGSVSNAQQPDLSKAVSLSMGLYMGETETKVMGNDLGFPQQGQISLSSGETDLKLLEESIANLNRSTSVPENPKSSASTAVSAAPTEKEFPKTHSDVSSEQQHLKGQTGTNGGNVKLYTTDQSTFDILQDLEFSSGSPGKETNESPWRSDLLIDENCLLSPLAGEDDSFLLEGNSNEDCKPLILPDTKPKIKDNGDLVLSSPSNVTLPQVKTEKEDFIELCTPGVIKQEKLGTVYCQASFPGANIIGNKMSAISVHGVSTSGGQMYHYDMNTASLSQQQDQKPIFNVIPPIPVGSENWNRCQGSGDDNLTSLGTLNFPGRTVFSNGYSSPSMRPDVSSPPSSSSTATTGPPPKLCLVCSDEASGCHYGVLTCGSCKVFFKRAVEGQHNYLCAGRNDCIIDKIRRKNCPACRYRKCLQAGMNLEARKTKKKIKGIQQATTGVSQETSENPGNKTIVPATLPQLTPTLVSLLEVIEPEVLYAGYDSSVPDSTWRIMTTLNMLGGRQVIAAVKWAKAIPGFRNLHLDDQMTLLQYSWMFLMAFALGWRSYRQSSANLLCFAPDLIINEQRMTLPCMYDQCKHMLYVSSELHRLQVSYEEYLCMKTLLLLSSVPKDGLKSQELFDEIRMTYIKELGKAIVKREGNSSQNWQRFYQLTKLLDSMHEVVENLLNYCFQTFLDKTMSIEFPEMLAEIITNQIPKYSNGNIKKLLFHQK

CC(C)(C)[C@H](O)[C@H](Cc1ccc(Cl)cc1)n1cncn1
inactive: Potency [1] | activity change % (negative = inhibition) [2] -7.84% and -5.42% | activation [3] 1.04% and 0.72%

CCCCCCCCCCCC(=O)OC
active: Potency [1] 20 µM

CCC(C)OC(=O)N1CCCCC1CCO (stereo not given)
inactive: Potency [1] | Potency [4] | activity change % (negative = inhibition) [2] -6.45% | Potency [5] | activation [3] -1.57%

CCCCC(CC)COC(=O)/C=C\C(=O)OCC(CC)CCCC (stereo not given)
inactive: outcome [6] | Potency [7] | Potency [4] | activation [3] 0.118%

CC(C)(C)c1ccc(C(=O)O)cc1
inactive: Potency [1] | Potency [7] | activity change % (negative = inhibition) [2] 0.292%

O=C(O)c1cc2ccccc2cc1O
inactive: outcome [6] | activity change % (negative = inhibition) [2] -1.94% | activation [3] 0.405%

C1=C/CC/C=C/CC/C=C/CC/1
inactive: Potency [1] | Potency [7] | Potency [4] | activity change % (negative = inhibition) [2] 0.305% | Potency [5] | activation [3] 0.104%

C=C(C)C(=O)OCC[N+](C)(C)C
inactive: outcome [6] | Potency [7] | Potency [4] | activity change % (negative = inhibition) [2] 5.25% | Potency [5]

CO[Si](CCCNCCN)(OC)OC
inactive: outcome [6] | Potency [4] | activity change % (negative = inhibition) [2] 7.69%

CO[Si](CCCOCC1CO1)(OC)OC (stereo not given)
inactive: Potency [1] | Potency [4] | activity change % (negative = inhibition) [2] 7.57% | Potency [5]

CCOCCOCCOC(C)=O
inactive: Potency [1] | Potency [4] | activity change % (negative = inhibition) [2] 14% | Potency [5]

CCCCCCCCCCCC[N+](C)(C)[O-]
inactive: Potency [1] | Potency [4] | activity change % (negative = inhibition) [2] -1.65%

CC(C)C[C@H](NC(=O)OCC1c2ccccc2-c2ccccc21)C(=O)O
inactive: Potency [1] | Potency [4] | activity change % (negative = inhibition) [2] -4.45% | activation [3] 1.69%

Oc1ccc(C(c2ccc(O)cc2)C(Cl)(Cl)Cl)cc1
inactive: Potency [1] | Potency [7] | activity change % (negative = inhibition) [2] -14.4%
active: Potency [5] 54.5 µM

CS(C)=O
inactive: Potency [1] | Potency [7] | Potency [4] | activity change % (negative = inhibition) [2] -25.7% | activation [3] 0.392%

COCCOCCOCCOC
inactive: Potency [1] | activity change % (negative = inhibition) [2] 2.02% | activation [3] 0.99%

O=C(O)CCCCCCC(=O)O
inactive: Potency [1] | Potency [7]

O=C(O)C1(C(=O)Nc2ccc(Cl)cc2Cl)CC1
inactive: outcome [6] | activation [3] -1.09%

CCCCCCC(C)(C)S
inactive: Potency [1] | Potency [7] | Potency [5]

CC(C)=CCC/C(C)=C\CO
inactive: outcome [6] | Potency [7] | Potency [4] | activity change % (negative = inhibition) [2] -2.03% | Potency [5] | activation [3] -1.2%

CCCC[O][Al]([O]CCCC)[O]CCCC
inactive: Potency [1] | Potency [4] | Potency [5]

O=C1CCC(C2CCCCC2)CC1
inactive: Potency [1] | Potency [7] | activation [3] -1.09%

CCCCCCC(O)CCCCCCCCCCC(=O)O (stereo not given)
inactive: Potency [1] | Potency [4] | activity change % (negative = inhibition) [2] -5.14%

OCc1cccc(Oc2ccccc2)c1
inactive: outcome [6] | Potency [1] | Potency [4] | activity change % (negative = inhibition) [2] 9.19% | Potency [5] | activation [3] 2.29%

CC(COCC(C)OC(=O)c1ccccc1)OC(=O)c1ccccc1 (stereo not given)
inactive: Potency [1] | Potency [7] | Potency [4] | activity change % (negative = inhibition) [2] -7.07% | Potency [5]

CCOc1ccc(NC(=O)OC(C)C)cc1OCC
inactive: Potency [1] | Potency [7] | Potency [4] | activity change % (negative = inhibition) [2] -11%

CCCCCCOCCOCCO
inactive: Potency [1] | Potency [7] | Potency [4] | activity change % (negative = inhibition) [2] -6.1%

COC(=O)CCSCCC(=O)OC
inactive: Potency [1] | Potency [4]

C=C(C)C(=O)OCC(CC)(COC(=O)C(=C)C)COC(=O)C(=C)C
inactive: Potency [1] | Potency [4] | Potency [5] | activation [3] 0.727%

C[Si](C)(Cl)[Si](C)(C)Cl
inactive: outcome [6] | Potency [1] | Potency [4] | activity change % (negative = inhibition) [2] 6.15% | activation [3] -1.24%

O=C1NC(=O)C(Cc2ccc(OCCN3COc4ccccc4C3=O)cc2)S1 (stereo not given)
inactive: Potency [1] | activation [3] 0.424%
active: Potency [5] 48.6 µM

Cc1ccc(N)c(S(=O)(=O)O)c1
inactive: Potency [1] | Potency [7] | Potency [4] | activity change % (negative = inhibition) [2] -15.2% | activation [3] 0.0519%

CCCCC(CC)COC(=O)c1ccc(C(=O)OCC(CC)CCCC)cc1 (stereo not given)
inactive: outcome [6] | Potency [1] | Potency [4] | Potency [5]

CCCCCCCCCCCCCCCO
inactive: Potency [1] | Potency [4] | activity change % (negative = inhibition) [2] 4.44% | Potency [5] | activation [3] -1.59%

Nc1cc(Cl)c(O)c(Cl)c1
inactive: activation [8] -4.43% | Potency [7] | activation [3] -1.35%
active: Potency [5] 12.2 µM

CCOC(=O)[C@H](C)Oc1ccc(Oc2nc3ccc(Cl)cc3o2)cc1
inactive: Potency [1] | Potency [4] | activity change % (negative = inhibition) [2] -0.0371%

c1ccc2c(c1)ccc1c3ccccc3ccc21
inactive: Potency [1] | Potency [4] | activity change % (negative = inhibition) [2] 1.89% | activation [3] -0.747%
